Assay results published in PubChem BioAssay (Tox21).
Activity calls are given as the source filed them. Where a call stands in place of a potency, no number is given. The call rests on the fitted dose curve.

test: qHTS assay to identify small molecule agonists of the sonic hedgehog signaling (Shh) pathway (AID 1259368); conditions: NIH/3T3 Gli1-Luc reporter, luciferase, 24 h; series mostly up to 92.4 µM;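 further: NIH/3T3-derived 3T3Gli1-Luc cells carrying a stable Gli1-driven firefly luciferase reporter; nearly all actives have a fitted effect of over 15% in size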
From the text: National Center for Advancing Translational Sciences [NCATS]
NIH Chemical Genomics Center [NCGC]
U.S. Environmental Protection Agency [EPA]
National Institutes of Environmental Health Sciences [NIEHS]
National Toxicology Program [NTP]
The sonic hedgehog (Shh) pathway is essential for normal embryonic development. Dysregulation of the Shh pathway can cause severe developmental defects in organs. Therefore chemicals that interfere with the pathway are potential developmental toxicants. A cell line designated 3T3Gli1-Luc (DMB/OARSA/CFSAN/FDA, Laurel, MD), a NIH/3T3 derived clone containing stably integrated Gli1-Luc reporter is used to detect chemical interference of the Shh pathway, by changes in the expression of the firefly Luc gene under the control of the Gli1 transcriptional response element. This cell line was used to screen Tox21 libraries for identifying and prioritizing the potential developmental toxicants that interfere Shh pathway.
3T3 Gli1-Luc cells were dispensed at 2,000 per well in 5uL of culture medium into white solid bottom 1536-well plates (Greiner Bio-One, Monroe, NC) using a Multidrop Combi (Thermo Scientific, Waltham, MA) dispenser. The assay plates were incubated at 37 C and 5% CO2 for 4hr, and then 23nL of compounds dissolved in DMSO and positive control were transferred using a Pintool station (Wako, San Diego, CA). The assay plates were incubated at 37C and 5% CO2 for 24hr. For luciferase read, 4uL of Amplite Luciferase reporter gene assay reagent (AAT Bioquest, Inc. Sunnyvale, CA) was added to each well of the assay plates using Flying Reagent Dispenser (FRD, Aurora Discovery, San Diego, CA) and incubated at room temperature for 30min. The luminescence signal was measured using a ViewLux plate reader (Perkin Elmer, Shelton, CT).

Row | Compound | Potency
1 | CC(C)=CCC/C(C)=C/C=O | inactive
2 | CCCN(CCC)C(=O)SCC | inactive
3 | O=c1n(CCCN2CCN(c3cccc(Cl)c3)CC2)nc2ccccn12 | inactive
4 | CC(COCC(C)OC(=O)c1ccccc1)OC(=O)c1ccccc1 (stereo not given) | inactive
5 | CC(=O)OCc1ccc2c(c1)OCO2 | inactive
6 | CC/C=C(\C(=O)N[C@@H]1C(=O)N2C(C(=O)OCOC(=O)C(C)(C)C)=C(COC(N)=O)CS[C@H]12)c1csc(N)n1 | inactive
7 | O=C1O[C@H]([C@H](O)CO)C(O)=C1O | inactive
8 | CS(=O)(=O)c1ccc(Cl)cc1 | inactive
9 | CCCOCC(C)O (stereo not given) | inactive
10 | Cc1ccc(C)c(S(=O)(=O)O)c1 | inactive
11 | CCOC(=O)c1ccc(O)cc1 | inactive
12 | CCCCCCCCCCCCCC(=O)O | inactive
13 | CC(CN1c2ccccc2Sc2ccccc21)N(C)C (stereo not given) | inactive
14 | OCC(O)CS (stereo not given) | inactive
15 | CC(=O)OC[C@H]1O[C@@](COC(C)=O)(O[C@H]2O[C@H](COC(C)=O)[C@@H](OC(C)=O)[C@H](OC(C)=O)[C@H]2OC(C)=O)[C@@H](OC(C)=O)[C@@H]1OC(C)=O | inactive
16 | Cc1ccncc1 | inactive
17 | OCCOCCOCCOCCOCCO | inactive
18 | CCCCC(=O)O | inactive
19 | Cc1ccc(C(C)C)cc1 | inactive
20 | CCCCCCCCO | inactive

Row | Compound | Potency
21 | O=C(O)Cc1c[nH]c2ccccc12 | inactive
22 | CC(C)(C)NC[C@H](O)COc1nsnc1N1CCOCC1 | inactive
23 | CC(=O)OCCC(C)C | inactive
24 | CCCCCCCCCCCC(=O)N(C)CC(=O)O | inactive
25 | C=C(C)CC(C)(C)C | inactive
26 | NC(=O)NC(N)=O | inactive
27 | Nc1cccc(C(F)(F)F)c1 | inactive
28 | Cc1ccccc1Cl | inactive
29 | C=CC(=O)NCOCCCC | inactive
30 | Cc1cc(C)cc(O)c1 | inactive
31 | Cc1nnc(NS(=O)(=O)c2ccc(N)cc2)s1 | inactive
32 | COc1ccccc1[N+](=O)[O-] | inactive
33 | O=C(NCC1CCCCN1)c1cc(OCC(F)(F)F)ccc1OCC(F)(F)F (stereo not given) | inactive
34 | CC(O)CNCC(C)O (stereo not given) | inactive
35 | COc1c2ccoc2cc2oc(=O)ccc12 | inactive
36 | Cc1cccc(C)c1[N+](=O)[O-] | inactive
37 | Brc1ccc(Oc2ccc(Br)cc2)cc1 | inactive
38 | COc1ccc2cc3[n+](cc2c1OC)CCc1cc2c(cc1-3)OCO2 | inactive
39 | CCCCC(CC)COC(=O)c1ccc(C(=O)OCC(CC)CCCC)cc1 (stereo not given) | inactive
40 | NCCNCCNCCN | inactive
